Reference: PubChem BioAssay
Where “and” joins values, the source holds several entries; their conditions need not be identical. Equal values may be shown once. Some compounds were tested as several samples or in several runs, with calls that do not always agree. Calls of active or inactive are those of the source.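 How the source made its calls, unless noted: active means normalized viability below 100% at a tested concentration; inactive means the rest.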

Tests used:
[1] = Wnt pathway potentiators raising nuclear beta-catenin – imaging, WNT3A-conditioned medium, mouse C2C12, NPC library, primary screen (AID 1117326; in the data active means nuclear beta-catenin stimulation mostly above about 4.2%, no sharp cut-off; inactive means mostly below about 10%); conditions: stronger effect = higher value
[2] = stimulators of insulin release from INS-1E, primary screen, cell-based, 5 mM glucose, NPC library (AID 1117329;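 active means compound raises insulin release from rat beta cells at 5 mM glucose, no numeric limit stated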); conditions: rat INS-1E insulin secretion, at 10 µM, stronger effect = higher value
[3] = growth inhibition of GSK3B-pretreated HCT116 cells – cell-based, CellTiter-Glo, 0.2 to 20 µM (AID 1117336;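 active means compounds lowering colon cancer cell viability after pretreatment blocking the GSK3B kinase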); conditions: HCT116 viability after GSK3B inhibitor, at 20 µM, stronger effect = higher value
[4] = inhibition of endothelial tube formation, primary screen, imaging, VEGF stimulated, CD31 staining, tube area, NPC library (AID 1117340;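 active means compound that reduces growth-factor-driven endothelial tube area in a mixed cell culture, no cutoff stated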); conditions: VEGF-stimulated ADSC/ECFC co-culture, at 10 µM, stronger effect = higher value
[5] = GLP1 release stimulators, primary, NCI-H716, NPC library (AID 1117341;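 active means compound raises GLP1 secretion from the human gut endocrine cells, with no numeric limit stated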); conditions: NCI-H716 cells, at 10 µM, stronger effect = higher value
[6] = HCT116 colon cancer cell growth inhibition, primary screen, CellTiter-Glo luminescence, NPC library (AID 1117342;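 active means compounds that lower survival of HCT116 colon cancer cells in the luminescence readout, no numeric limit stated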); conditions: at 20 µM (top of the series)
[7] = reduced SW480 viability measured with CellTiter-Glo, NPC library, primary (AID 1117343;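 active means compounds that lower viability of the colon cancer cells in the luminescence readout, with no numeric limit stated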); conditions: CellTiter-Glo luminescence; at 20 µM (top of the series)
[8] = NPC library primary testing for decreased DLD-1 cell viability via CellTiter-Glo (AID 1117346;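 active means compounds that lower survival of DLD-1 colon cancer cells in the luminescence readout, no cutoff given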); conditions: DLD-1 viability, CellTiter-Glo luminescence; at 20 µM (top of the series)
[9] = target: 6-phosphogluconate dehydrogenase, decarboxylating (Homo sapiens) (UniProt P52209); assay: inhibition of human phosphogluconate dehydrogenase – biochemical, recombinant enzyme, NADPH absorbance, primary screen (AID 1159550;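 active means at least 20% inhibition of 6-phosphogluconate dehydrogenase activity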); conditions: recombinant 6PGD, NADPH absorbance 341 nm; at 10 µM; stronger effect = higher value
Sequence of 6-phosphogluconate dehydrogenase, decarboxylating (Homo sapiens) (P52209 whole entry, looked up): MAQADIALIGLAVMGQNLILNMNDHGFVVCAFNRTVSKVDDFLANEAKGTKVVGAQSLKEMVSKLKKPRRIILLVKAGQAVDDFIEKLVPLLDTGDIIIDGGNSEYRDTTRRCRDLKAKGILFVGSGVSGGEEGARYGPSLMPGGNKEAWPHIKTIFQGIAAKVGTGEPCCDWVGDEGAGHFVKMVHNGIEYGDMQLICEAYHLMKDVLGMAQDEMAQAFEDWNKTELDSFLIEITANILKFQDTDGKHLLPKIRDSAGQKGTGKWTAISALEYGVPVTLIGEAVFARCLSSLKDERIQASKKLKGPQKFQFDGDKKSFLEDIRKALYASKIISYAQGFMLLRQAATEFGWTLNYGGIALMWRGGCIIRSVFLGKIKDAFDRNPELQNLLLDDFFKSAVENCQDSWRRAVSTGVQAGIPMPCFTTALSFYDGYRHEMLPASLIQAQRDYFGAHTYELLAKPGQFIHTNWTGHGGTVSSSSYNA

[10] = EMT-state selective cytotoxicity in co-culture – imaging, PC-3E GFP, TEM4-18 mCherry, primary screen (AID 1345086;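 active means compounds killing one labelled cell type while sparing the other, by normalised counts and ratio limits, not self-fluorescent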;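 on all read-outs here: cells exposed to compound for 72 h before imaging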;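 on red/green cell ratio (normalised): normalised mesenchymal count divided by normalised epithelial count so high means epithelial killing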); conditions: PC-3E GFP / TEM4-18 mCherry co-culture, imaging cell counts, at 1 µM; for red/green cell ratio (normalised): actives lie on both sides, counts scaled to control wells, 1 = unselective
[11] = viability loss with induced miR-34 in A549 – imaging, A549 dox-inducible miR-34, nuclei and caspase counts, primary screen (AID 1347080;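 active means compounds whose cell count with miR-34 switched on is under 0.7 times the count with it off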); conditions: A549 miR-34 inducible, Hoechst nuclei count, 48 h
[12] = MELAS cybrid and Rieske KO viability enhancers – cell-based, MELAS cybrids, Rieske KO mouse fibroblasts, CellTiter-Glo, primary screen (AID 1508586;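 active means mean z-score across replicates of 1.96 or higher in either the MELAS or the Rieske mutant cell line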;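 further: z relative to plate mean and SD of compound and empty wells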); conditions: low glucose
[13] = target: NAD(+) hydrolase SARM1 (Homo sapiens) (UniProt Q6SZW1); assay: blocking NAD cleavage by SARM1 SAM-TIR – cell lysate, NAD-Glo luminescence (AID 1508614;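 active means compound whose remaining NAD level is above about 45 nM, limit read from the data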); conditions: SAM-TIR HEK293T lysate NADase, at 1 µM, stronger effect = higher value
Sequence of NAD(+) hydrolase SARM1 (Homo sapiens) (Q6SZW1 whole entry, looked up): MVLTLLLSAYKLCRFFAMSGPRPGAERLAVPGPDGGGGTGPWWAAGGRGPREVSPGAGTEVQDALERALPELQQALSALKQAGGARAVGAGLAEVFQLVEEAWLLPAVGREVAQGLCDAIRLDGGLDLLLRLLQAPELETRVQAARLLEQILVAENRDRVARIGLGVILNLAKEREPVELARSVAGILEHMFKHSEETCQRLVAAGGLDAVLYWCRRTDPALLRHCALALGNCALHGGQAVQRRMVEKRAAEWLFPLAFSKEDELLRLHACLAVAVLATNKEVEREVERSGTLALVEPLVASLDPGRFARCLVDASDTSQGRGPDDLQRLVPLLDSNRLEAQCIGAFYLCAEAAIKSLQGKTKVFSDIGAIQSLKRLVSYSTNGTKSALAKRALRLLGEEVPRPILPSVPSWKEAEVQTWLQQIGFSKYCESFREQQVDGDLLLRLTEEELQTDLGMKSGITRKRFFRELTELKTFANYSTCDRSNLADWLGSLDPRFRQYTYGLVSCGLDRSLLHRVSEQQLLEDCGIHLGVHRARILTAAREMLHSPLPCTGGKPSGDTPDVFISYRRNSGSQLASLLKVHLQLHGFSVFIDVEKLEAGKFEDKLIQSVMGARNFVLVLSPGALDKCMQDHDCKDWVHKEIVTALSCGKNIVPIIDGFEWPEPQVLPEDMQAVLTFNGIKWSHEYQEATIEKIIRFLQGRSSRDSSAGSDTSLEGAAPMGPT

F380Y = assay: BK channel mutant inhibitors and activators – cell-based, U2OS BacMam, thallium flux, beta subunits, selectivity assay, profiling panel (AID 1259406;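 active means thallium flux through the channel raised or lowered by more than 3 SD from vehicle-only wells, actives on both sides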;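 further: initial slope of Thallos dye fluorescence rise after thallium is added; log ratio against the mean of 0.3% DMSO vehicle wells on the same plate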); conditions: U2OS BacMam BK variants, at 30 µM
F380Y/beta1 = assay: as above; conditions: U2OS BacMam BK variants, at 30 µM
F380Y/beta2Delta = assay: as above; conditions: U2OS BacMam BK variants, at 30 µM
F380Y/beta4 = assay: as above; conditions: U2OS BacMam BK variants, at 30 µM
[14] = target: Calcium-activated potassium channel subunit alpha-1 (Homo sapiens) + Leucine-rich repeat-containing protein 26 (Homo sapiens) (UniProt Q12791+Q2I0M4); assay: as above; conditions: U2OS BacMam BK variants, F380Y/Slo1WT/gamma1, at 30 µM
Sequence of Calcium-activated potassium channel subunit alpha-1 (Homo sapiens) + Leucine-rich repeat-containing protein 26 (Homo sapiens) (Q2I0M4 whole entry, looked up, one chain of several): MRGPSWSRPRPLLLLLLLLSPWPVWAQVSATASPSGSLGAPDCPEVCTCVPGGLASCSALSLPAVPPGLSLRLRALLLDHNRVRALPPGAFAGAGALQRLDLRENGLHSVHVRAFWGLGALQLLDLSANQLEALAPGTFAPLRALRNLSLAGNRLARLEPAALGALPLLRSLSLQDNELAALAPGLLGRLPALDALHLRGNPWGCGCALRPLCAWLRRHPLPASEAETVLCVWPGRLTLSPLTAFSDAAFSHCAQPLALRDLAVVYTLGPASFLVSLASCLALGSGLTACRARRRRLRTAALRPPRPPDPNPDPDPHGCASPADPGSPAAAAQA

R275C = assay: as above; conditions: U2OS BacMam BK variants, at 30 µM
[15] = drug combination growth inhibition, ovarian cancer – cell-based, oncology-focused library, rucaparib conditional, profiling panel (AID 1508598); conditions: patient-derived ovarian cancer cells, CellTiter-Glo viability, 144 h, stronger effect = lower value
[16] = measured here: epithelial PC-3E GFP cell survival
[17] = measured here: mesenchymal TEM4-18 mCherry cell survival
[18] = stronger effect = lower value, cell number ratio, induced over uninduced
[19] = measured here: relative caspase fold change +Dox/-Dox
[20] = measured here: total cells with miR-34 induction, stronger effect = lower value
[21] = measured here: total cells without miR-34 induction
[22] = MELAS cybrid survival, CellTiter-Glo 48 h, stronger effect = higher value
[23] = Rieske KO mouse fibroblast survival, CellTiter-Glo 72 h

CC1(C)O[C@@H]2[C@@H](CO[C@@]3(COS(N)(=O)=O)OC(C)(C)O[C@@H]23)O1
1.93 and 6.61: fold change [11, 19]
9480 and 11800: cell count [11, 20]
1.58: normalised cell number [10, 17]
1.11: normalised cell number [10, 16]
inactive: nuclear beta-catenin stimulation ([1]; at 10 µM) -1.6% | insulin secretion stimulation [2] -0.2% | viability decrease [3] -4.2% | tube area decrease [4] 14.7% | GLP1 secretion stimulation [5] -0.1% | inhibition of viability [6] -8.2% | viability decrease (inhibition) [7] -0.9% | viability decrease (inhibition) [8] -7.1% | inhibition [9] 5.76% | red/green cell ratio (normalised) [10] 1.43 | fold change [11, 18] 0.931 and 0.874 | z-score [12, 22] 0.776 | remaining NAD [13] 10 nM | log fold change Tl+ flux (F380Y) -0.00202 | log fold change Tl+ flux (F380Y/beta1) 0.0196 | log fold change Tl+ flux (F380Y/beta2Delta) 0.0184 | log fold change Tl+ flux (F380Y/beta4) 0.0387 | log fold change Tl+ flux [14] 0.0353 | log fold change Tl+ flux (R275C) -0.04
0.6%: nuclear beta-catenin stimulation ([1]; stimulation, at 2 µM)
0.627: z-score [12, 23]
10200 and 13500: cell count [11, 21]

S=c1nc[nH]c2nc[nH]c12
1.23 and 0.341 and 5.81: fold change [11, 19]
5690 and 7180 and 6280: cell count [11, 20]
0.0168 (inactive) and 3.92 (active): z-score [12, 22]
active: viability decrease [3] 77.7% | tube area decrease [4] 95.3% | inhibition of viability [6] 83.2% | viability decrease (inhibition) [7] 107% | viability decrease (inhibition) [8] 79.1% | viability ([15]; at 0.000305 µM, OCI-P5x cells, with rucaparib 20 µM, 100% = cells with rucaparib alone) 94.6% | viability ([15]; at 0.000305 µM, OCI-P5x cells, without rucaparib) 92.1% | viability ([15]; at 0.00122 µM, OCI-P5x cells, with rucaparib 20 µM, 100% = cells with rucaparib alone) 98.4% | viability ([15]; at 0.00122 µM, OCI-P5x cells, without rucaparib) 94.6% | viability ([15]; at 0.00488 µM, OCI-P5x cells, with rucaparib 20 µM, 100% = cells with rucaparib alone) 99.6% | viability ([15]; at 0.00488 µM, OCI-P5x cells, without rucaparib) 90.4% | viability ([15]; at 0.0195 µM, OCI-P5x cells, with rucaparib 20 µM, 100% = cells with rucaparib alone) 94.9% | viability ([15]; at 0.0195 µM, OCI-P5x cells, without rucaparib) 84.4% | viability ([15]; at 0.0781 µM, OCI-C5x cells, without rucaparib) 95.4% | viability ([15]; at 0.0781 µM, OCI-P5x cells, with rucaparib 20 µM, 100% = cells with rucaparib alone) 90.4% | viability ([15]; at 0.0781 µM, OCI-P5x cells, without rucaparib) 87.6% | viability ([15]; at 0.313 µM, OCI-C5x cells, without rucaparib) 91.6% | viability ([15]; at 0.313 µM, OCI-P5x cells, with rucaparib 20 µM, 100% = cells with rucaparib alone) 89.7% | viability ([15]; at 0.313 µM, OCI-P5x cells, without rucaparib) 86.1% | viability ([15]; at 1.25 µM, OCI-C5x cells, without rucaparib) 93.1% | viability ([15]; at 1.25 µM, OCI-P5x cells, with rucaparib 20 µM, 100% = cells with rucaparib alone) 87.9% | viability ([15]; at 1.25 µM, OCI-P5x cells, without rucaparib) 80.6% | viability ([15]; at 5 µM, OCI-P5x cells, with rucaparib 20 µM, 100% = cells with rucaparib alone) 79% | viability ([15]; at 5 µM, OCI-P5x cells, without rucaparib) 79.9%
0.195 and 0.755: z-score [12, 23]
1.42: normalised cell number [10, 16]
1.07: normalised cell number [10, 17]
0.6%: nuclear beta-catenin stimulation ([1]; stimulation, at 2 µM)
7180 and 7540 and 7700: cell count [11, 21]
inactive: nuclear beta-catenin stimulation ([1]; at 10 µM) -0.9% | insulin secretion stimulation [2] 0.6% | GLP1 secretion stimulation [5] -0.7% | inhibition [9] -3.59% | red/green cell ratio (normalised) [10] 0.76 | fold change [11, 18] 0.793 and 0.952 and 0.815 | viability ([15]; at 0.000305 µM, OCI-C5x cells, with rucaparib 10 µM, 100% = cells with rucaparib alone) 120% | viability ([15]; at 0.000305 µM, OCI-C5x cells, without rucaparib) 111% | viability ([15]; at 0.00122 µM, OCI-C5x cells, with rucaparib 10 µM, 100% = cells with rucaparib alone) 110% | viability ([15]; at 0.00122 µM, OCI-C5x cells, without rucaparib) 105% | viability ([15]; at 0.00488 µM, OCI-C5x cells, with rucaparib 10 µM, 100% = cells with rucaparib alone) 111% | viability ([15]; at 0.00488 µM, OCI-C5x cells, without rucaparib) 100% | viability ([15]; at 0.0195 µM, OCI-C5x cells, with rucaparib 10 µM, 100% = cells with rucaparib alone) 104% | viability ([15]; at 0.0195 µM, OCI-C5x cells, without rucaparib) 109% | viability ([15]; at 0.0781 µM, OCI-C5x cells, with rucaparib 10 µM, 100% = cells with rucaparib alone) 123% | viability ([15]; at 0.313 µM, OCI-C5x cells, with rucaparib 10 µM, 100% = cells with rucaparib alone) 106% | viability ([15]; at 1.25 µM, OCI-C5x cells, with rucaparib 10 µM, 100% = cells with rucaparib alone) 105% | viability ([15]; at 5 µM, OCI-C5x cells, with rucaparib 10 µM, 100% = cells with rucaparib alone) 126% | viability ([15]; at 5 µM, OCI-C5x cells, without rucaparib) 107% | remaining NAD [13] 10 nM | log fold change Tl+ flux (F380Y) -0.0324 | log fold change Tl+ flux (F380Y/beta1) -0.00111 | log fold change Tl+ flux (F380Y/beta2Delta) -0.00985 | log fold change Tl+ flux (F380Y/beta4) -0.00864 | log fold change Tl+ flux [14] -0.0406 | log fold change Tl+ flux (R275C) -0.0342
